In PubChem BioAssay (Tox21):
Values joined by “and” are separate entries in the source; they are usually repeats but may differ in a detail not shown here. Identical values can stand only once. Inconclusive results are not listed. Some compounds were tested as several samples or in several runs, with calls that do not always agree. Active and inactive are the calls of the source. Unless noted, calls follow the shape of the dose curve; as a rule, active = well fitted curve in the direction sought with a large enough effect in the repeat runs; inconclusive = weak or mixed curves; inactive = no such curve, though single readings can be large; an effect the other way counts as inactive or inconclusive.

Columns and labels:
[1] = qHTS assay to identify small molecule antagonists of the thyroid receptor (TR) signaling pathway - cell viability counter screen (AID 743064); also: nearly all actives have a fitted effect of over 50% in size; also: potency is read from the fitted curve at half-maximal effect
Procedure, shortened: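 In rat pituitary GH3.TRE-Luc reporter cells co-exposed to compound and 1 nM T3 for 23.5 h, cytotoxicity was assessed with CellTiter-Fluor in the same wells, read by fluorescence.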

[2] = test system: thyroid hormone receptor (rat, GH3 cells); assay: qHTS assay to identify small molecule agonists of the thyroid receptor (TR) signaling pathway (AID 743066; calls by dose curve)
[3] = qHTS assay to identify small molecule antagonists of the estrogen receptor alpha (ER-alpha) signaling pathway - cell viability counter screen (AID 743074; calls by dose curve; also: nearly all actives have a fitted effect of over 45% in size; also: potency is read from the fitted curve at half-maximal effect)
[4] = qHTS assay to identify small molecule antagonists of the estrogen receptor alpha (ER-alpha) signaling pathway using the BG1 cell line - cell viability counter screen (AID 743081);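 also: compound given together with 17beta-estradiol as the ER stimulus; nearly all actives have a fitted effect of over 45% in size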; also: potency is read from the fitted curve at half-maximal effect
[5] = target: Aromatase (Homo sapiens) (UniProt P11511); assay: qHTS assay to identify aromatase inhibitors (AID 743083); also: series mostly up to about 70 µM; nearly all actives have a fitted effect of over 55% in size
Sequence of Aromatase (Homo sapiens) (P11511 whole entry, looked up): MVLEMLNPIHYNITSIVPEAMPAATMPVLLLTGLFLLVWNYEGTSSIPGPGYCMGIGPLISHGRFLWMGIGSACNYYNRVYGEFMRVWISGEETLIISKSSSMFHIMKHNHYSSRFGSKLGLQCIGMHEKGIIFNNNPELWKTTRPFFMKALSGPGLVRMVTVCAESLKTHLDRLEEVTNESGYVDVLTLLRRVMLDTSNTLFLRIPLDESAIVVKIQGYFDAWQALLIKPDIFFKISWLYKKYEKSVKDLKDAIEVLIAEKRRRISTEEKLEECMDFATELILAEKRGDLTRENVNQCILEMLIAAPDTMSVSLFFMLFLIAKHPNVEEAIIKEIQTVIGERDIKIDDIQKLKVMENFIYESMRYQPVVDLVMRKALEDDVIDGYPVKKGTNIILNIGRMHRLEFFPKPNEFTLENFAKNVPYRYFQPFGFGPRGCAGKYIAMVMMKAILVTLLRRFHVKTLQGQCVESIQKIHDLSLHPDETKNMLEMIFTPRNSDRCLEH

[6] = qHTS assay to identify aromatase inhibitors - cell viability counter screen (AID 743084);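 also: cells stimulated with testosterone during compound exposure; nearly all actives have a fitted effect of over 55% in size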; also: potency is read from the fitted curve at half-maximal effect
[7] = target: Aryl hydrocarbon receptor (Homo sapiens) (UniProt P35869); assay: qHTS assay to identify small molecule that activate the aryl hydrocarbon receptor (AhR) signaling pathway (AID 743085); also: nearly all actives have a fitted effect of over 15% in size; also: potency is read from the fitted curve at half-maximal effect;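 as to activation: HG2L7.5c1 human HepG2 liver cells with stably integrated DRE-driven firefly reporter; series mostly up to about 70 µM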
Sequence of Aryl hydrocarbon receptor (Homo sapiens) (P35869 whole entry, looked up): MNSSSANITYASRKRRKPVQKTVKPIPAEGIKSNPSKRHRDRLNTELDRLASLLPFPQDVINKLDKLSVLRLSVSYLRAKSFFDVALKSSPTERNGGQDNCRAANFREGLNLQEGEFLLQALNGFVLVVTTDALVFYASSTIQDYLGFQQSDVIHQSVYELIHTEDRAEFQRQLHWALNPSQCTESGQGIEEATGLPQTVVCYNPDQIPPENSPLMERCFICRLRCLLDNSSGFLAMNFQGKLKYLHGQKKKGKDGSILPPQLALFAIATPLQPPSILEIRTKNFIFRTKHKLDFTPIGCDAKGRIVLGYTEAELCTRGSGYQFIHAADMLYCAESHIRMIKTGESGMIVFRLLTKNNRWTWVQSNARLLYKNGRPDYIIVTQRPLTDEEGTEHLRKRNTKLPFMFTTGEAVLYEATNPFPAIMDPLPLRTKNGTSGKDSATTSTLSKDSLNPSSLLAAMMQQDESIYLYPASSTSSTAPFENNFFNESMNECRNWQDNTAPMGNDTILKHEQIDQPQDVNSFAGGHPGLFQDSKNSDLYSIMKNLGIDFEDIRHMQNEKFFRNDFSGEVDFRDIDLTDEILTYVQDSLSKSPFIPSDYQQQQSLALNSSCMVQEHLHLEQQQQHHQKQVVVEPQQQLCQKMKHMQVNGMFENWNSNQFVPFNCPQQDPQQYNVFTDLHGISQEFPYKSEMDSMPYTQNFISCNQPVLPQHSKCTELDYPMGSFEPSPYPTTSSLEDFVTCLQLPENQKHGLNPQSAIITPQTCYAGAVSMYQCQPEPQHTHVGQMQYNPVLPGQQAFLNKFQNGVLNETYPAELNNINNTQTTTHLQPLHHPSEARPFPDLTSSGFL
Procedure, shortened: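 AhR agonist activity is inferred from enhanced light output of a DRE-controlled firefly luciferase reporter in HepG2 cells, measured with ONE-Glo following 24 h treatment at 37C.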

[8] = qHTS assay to identify small molecule that activate the aryl hydrocarbon receptor (AhR) signaling pathway - cell viability counter screen (AID 743086); also: nearly all actives have a fitted effect of over 45% in size; also: potency is read from the fitted curve at half-maximal effect
Procedure, shortened: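 HepG2-AhR-luc (HG2L7.5c1) cells, 4000/well, were preincubated 5 h at 37C, exposed to compound in qHTS format for 24 hr at 37C, then given CellTiter-Fluor for 30 min; viability was read as fluorescence in the reporter wells.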

[9] = target: Peroxisome proliferator-activated receptor gamma (Homo sapiens) (UniProt P37231); assay: qHTS assay to identify small molecule agonists of the peroxisome proliferator-activated receptor gamma (PPARg) signaling pathway (AID 743094; active = well fitted activation curve with a large enough effect in the signal ratio in the repeat runs, not every such curve was filed as active; the % refers to the signal ratio)
Sequence of Peroxisome proliferator-activated receptor gamma (Homo sapiens) (P37231 whole entry, looked up): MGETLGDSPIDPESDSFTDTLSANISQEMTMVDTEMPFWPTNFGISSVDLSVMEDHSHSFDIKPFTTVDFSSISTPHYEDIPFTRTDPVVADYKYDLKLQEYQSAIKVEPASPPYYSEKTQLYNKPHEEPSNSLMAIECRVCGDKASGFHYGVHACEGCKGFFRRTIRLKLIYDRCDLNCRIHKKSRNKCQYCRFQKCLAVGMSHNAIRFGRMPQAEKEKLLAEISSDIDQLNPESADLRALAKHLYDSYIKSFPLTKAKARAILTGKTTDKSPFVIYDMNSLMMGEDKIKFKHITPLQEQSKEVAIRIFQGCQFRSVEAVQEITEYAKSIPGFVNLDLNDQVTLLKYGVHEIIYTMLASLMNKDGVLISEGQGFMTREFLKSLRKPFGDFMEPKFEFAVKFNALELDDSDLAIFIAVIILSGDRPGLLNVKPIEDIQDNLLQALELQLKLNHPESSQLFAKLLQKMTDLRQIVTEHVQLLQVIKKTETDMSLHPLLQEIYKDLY
Procedure, shortened: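 Reporter activation was scored by fluorescence of cleaved LiveBLAzer B/G substrate (1 h, room temperature) in PPARg-bla HEK293H cells previously treated 17 h at 37C with DMSO-dissolved compounds.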

[10] = target: Peroxisome proliferator-activated receptor gamma (Homo sapiens) (UniProt P37231); assay: qHTS assay to identify small molecule antagonists of the peroxisome proliferator-activated receptor gamma (PPARg) signaling pathway (AID 743191; calls by dose curve; also: nearly all actives have a fitted effect of over 30% in size; also: potency is read from the fitted curve at half-maximal effect)
Procedure, shortened: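 GeneBLAzer PPARg UAS-bla HEK293H cells carrying a UAS-driven beta-lactamase reporter were plated at 3000 cells/well, preincubated 5 h at 37C, then given compound for 17 h at 37C; LiveBLAzer B/G FRET substrate was read after 1 h at room temperature.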

[11] = qHTS assay to identify small molecule antagonists of the peroxisome proliferator-activated receptor gamma (PPARg) signaling pathway - cell viability counter screen (AID 743194); also: nearly all actives have a fitted effect of over 55% in size; also: potency is read from the fitted curve at half-maximal effect
Procedure, shortened: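 PPARg-UAS-bla HEK293H cells were plated, rested 5 h at 37 C, then treated with compounds plus rosiglitazone (50 nM final) for 17 h at 37 C; viability was then read by CellTiter-Glo luminescence after 30 min at room temperature.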

[12] = qHTS assay for small molecule agonists of the antioxidant response element (ARE) signaling pathway (AID 743202; active = well fitted activation curve with a large enough effect in the signal ratio in the repeat runs, not every such curve was filed as active; the % refers to the signal ratio; also: potency is read from the fitted curve at half-maximal effect)
Procedure, shortened: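 Steps: seed ARE-bla HepG2 cells (2,000/well); incubate 5 h at 37 C; add compounds by pin tool; incubate 16 h at 37 C; add FRET substrate; read fluorescence after 2 h at RT.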

[13] = qHTS assay for small molecule agonists of the antioxidant response element (ARE) signaling pathway - cell viability counter screen (AID 743203; calls by dose curve; also: nearly all actives have a fitted effect of over 55% in size; also: potency is read from the fitted curve at half-maximal effect)
Procedure, shortened: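 Viability counter screen: stably transfected ARE-bla HepG2 line, 16 hrs compound exposure at 37C/5% CO2, ATP-based CellTiter-Glo luminescence measured in the reporter wells.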

[14] = qHTS assay for small molecule activators of the heat shock response signaling pathway (AID 743210; active = well fitted activation curve with a large enough effect in the signal ratio in the repeat runs, with a control signal flat, not every such curve was filed as active; the % refers to the signal ratio;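 also: HeLa cells with beta-lactamase reporter driven by heat shock elements; series mostly up to about 63 µM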)
Procedure, shortened: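 Activation of heat shock element-controlled beta-lactamase expression is measured in HeLa cells by LiveBLAzer FRET fluorescence, with compound exposure lasting 5 h at 37 C and substrate loading 2.5 h at room temperature.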

[15] = qHTS assay to identify small molecule antagonists of the thyroid receptor (TR) signaling pathway (AID 743065)
Procedure, shortened: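 GH3.TRE-Luc rat pituitary cells carrying two TR response elements driving luciferase were plated for 4 h, given compound plus 1 nM T3 (final), and incubated 23.5 h at 37 C. ONE-Glo luminescence measured reporter inhibition; CellTiter-Fluor fluorescence tracked cytotoxicity.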

[16] = target: Estrogen receptor (Homo sapiens) (UniProt P03372); assay: qHTS assay to identify small molecule antagonists of the estrogen receptor alpha (ER-alpha) signaling pathway (AID 743069; active = well fitted curve in the direction sought with a large enough effect in the signal ratio in the repeat runs, not every such curve was filed as active; the % refers to the signal ratio)
Sequence of Estrogen receptor (Homo sapiens) (P03372 whole entry, looked up): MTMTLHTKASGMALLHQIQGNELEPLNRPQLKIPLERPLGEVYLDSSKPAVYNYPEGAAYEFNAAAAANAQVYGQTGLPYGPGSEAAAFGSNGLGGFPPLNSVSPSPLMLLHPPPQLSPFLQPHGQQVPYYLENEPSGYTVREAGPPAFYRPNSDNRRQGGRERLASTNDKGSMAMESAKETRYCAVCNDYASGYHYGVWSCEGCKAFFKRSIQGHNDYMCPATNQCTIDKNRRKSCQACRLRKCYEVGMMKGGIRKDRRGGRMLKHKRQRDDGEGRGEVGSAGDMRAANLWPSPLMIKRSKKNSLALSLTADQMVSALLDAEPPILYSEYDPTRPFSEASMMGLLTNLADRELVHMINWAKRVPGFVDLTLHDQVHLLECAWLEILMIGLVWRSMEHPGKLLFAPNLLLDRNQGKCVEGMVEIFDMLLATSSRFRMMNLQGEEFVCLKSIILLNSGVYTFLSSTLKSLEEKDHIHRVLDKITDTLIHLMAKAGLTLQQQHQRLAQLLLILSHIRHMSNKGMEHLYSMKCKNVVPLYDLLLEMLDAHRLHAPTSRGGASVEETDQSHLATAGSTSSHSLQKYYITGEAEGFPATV
Procedure, shortened: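 Screening used a UAS-driven beta-lactamase reporter integrated into HEK293 cells expressing ER-alpha, stimulated with 17beta-estradiol alongside test compounds over 18 hr at 37C; signal came from LiveBLAzer B/G FRET fluorescence.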

[17] = target: Estrogen receptor (Homo sapiens) (UniProt P03372); assay: qHTS assay to identify small molecule agonists of the estrogen receptor alpha (ER-alpha) signaling pathway (AID 743075; calls by dose curve)
[18] = target: Estrogen receptor (Homo sapiens) (UniProt P03372); assay: qHTS assay to identify small molecule agonists of the estrogen receptor alpha (ER-alpha) signaling pathway using the BG1 cell line (AID 743079); also: nearly all actives have a fitted effect of over 20% in size
[19] = qHTS assay to identify small molecule antagonists of the estrogen receptor alpha (ER-alpha) signaling pathway using the BG1 cell line (AID 743080; calls by dose curve;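 also: BG1 cells stimulated with 17beta-estradiol alongside compound; series mostly up to about 70 µM; nearly all actives have a fitted effect of over 25% in size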)
Procedure, shortened: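 Endogenous full-length ER-alpha in BG1-Luc-4E2 cells drives a stably integrated 4×ERE luciferase gene; compounds were tested against 17beta-estradiol over 21.5 h, with luminescence and multiplexed viability fluorescence recorded.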

[20] = qHTS assay for small molecule activators of the heat shock response signaling pathway - cell viability counter screen (AID 743209); also: nearly all actives have a fitted effect of over 50% in size
Procedure, shortened: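 Viability of HSE-bla HeLa cells is measured with CellTiter-Glo in the wells already used for the reporter read. Compound exposure lasts 5 h at 37 C, and luminescence is read after 30 min at room temperature.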

Measured: Potency
% is scaled to controls: 0 for no effect and ±100 for the full control effect.

IC(I)I
not listed: [15] | [16] | [17] | [18] | [19] | [20]
inactive: all other assays above

C=C[C@H]1CN2CC[C@H]1C[C@@H]2[C@@H](O)c1ccnc2ccc(OC)cc12
inactive: [1] | [3] | [4] | [5] | [6] | [8] | [11] | [12] | [13]

CC(C)=CCO
not listed: [1] | [12]
inactive: all other assays above

CC(=O)O[C@]1(C(C)=O)CC[C@H]2[C@@H]3C=C(C)C4=CC(=O)CC[C@]4(C)[C@H]3CC[C@@]21C
active: [12] 19.3 µM and 11.9 µM
not listed: [7] | [10] | [15] | [16] | [20]
inactive: all other assays above

CC/C(=C(/CC)c1ccc(O)cc1)c1ccc(O)cc1
inactive: [3] | [4] | [8] | [20]
active: [1] 54 µM and 54.5 µM
inactive and 68 µM (active): [6]

CC1(C)OC(=O)NC1=O
not listed: [15] | [16] | [17] | [18] | [19]
inactive: all other assays above

Cc1ccc(/C(=C\CN2CCCC2)c2ccccn2)cc1
not listed: [1] | [12] | [14] | [15] | [20]
inactive: all other assays above

C[C@]12CC[C@@H]3c4ccc(O)cc4CC[C@H]3[C@@H]1CC[C@@H]2O
not listed: [9] | [10] | [12] | [15] | [16] | [17] | [18] | [19]
inactive: all other assays above

CN(Cc1cnc2nc(N)nc(N)c2n1)c1ccc(C(=O)N[C@@H](CCC(=O)O)C(=O)O)cc1
active: [3] 0.239 µM | [12] 9.7 nM and 59.6 nM | [13] 6.1 nM and 47.3 nM
inactive: [2] | [17] | [18] | [4] | [5] | [6] | [8] | [20] | [14]

C=C[C@H]1CN2CC[C@H]1C[C@H]2[C@H](O)c1ccnc2ccc(OC)cc12
inactive: [3] | [4] | [5] | [6] | [8] | [11] | [13]
inactive and 43.3 µM (active): [1]

C=CN1CCCC1=O
not listed: [2] | [15] | [20]
inactive: all other assays above

c1ccc2c(c1)ccc1ncccc12
not listed: [2] | [7] | [12] | [15] | [16] | [17]
inactive: all other assays above

O=C1OC2(c3ccccc31)c1cc(I)c(O)c(I)c1Oc1c2cc(I)c(O)c1I
active: [1] 19.4 µM [middle of 4 runs] | [4] 10.9 µM [middle of 4 runs]
inactive: [2] | [3] | [5] | [11] | [12] | [13] | [20] | [14]
23.7 µM (active) and inactive: [7]

Cc1cccc(Nc2ccccc2C(=O)O)c1C
active: [10] 43.6 µM
not listed: [1] | [9] | [12] | [15] | [16] | [17] | [18] | [19]
inactive: all other assays above

Nc1ccc(O)c(N)c1
active: [4] 60.7 µM and 61.1 µM | [6] 54.1 µM | [8] 43.3 µM | [11] 43.6 µM
inactive: [2] | [16] | [3] | [17] | [19] | [5] | [9] | [12] | [13]

CCCN1C=CN(C)C1
not listed: [2] | [7] | [9] | [10] | [14] | [15]
inactive: all other assays above

C=CC(=O)OCCCC
not listed: [3] | [9] | [10] | [15] | [16] | [17] | [18] | [19]
inactive: all other assays above
